The structures appear in SMILES notation. Several values for one entry are separate records, joined by “and”; a condition that tells them apart may be missing. Equal entries are not always repeated. Inconclusive results are not listed. Activity calls are given as the source filed them. The call rests on the fitted dose curve; in most records, active means well fitted inhibition curve with a large enough effect; inconclusive means small, poorly fitted or top-dose-only effect; inactive means flat fitted curve, though single readings scatter.

Data on 14 compounds can be found in PubChem BioAssay (NCATS).

Experiment [1] relates to HaCat. In words: Cytotoxic Profiling of Annotated Libraries Using Quantitative High-Throughput Screening (AID 1296008). Conditions: Five cell lines viability, CellTiter-Glo ATP luminescence, 48-72 h; max response: active compounds read low. In a few lines: (§1)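 Compounds were pin-transferred onto cells and incubated 48 or 72 hr at 37 degree Celsius, 95% humidity. CellTiter-Glo was added, plates sat 10 min at room temperature, then ATP-coupled luminescence was imaged as the viability read-out.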

In experiment [2] the test system is KB-3-1. The experiment is described as above. To be noted: Five cell lines viability, CellTiter-Glo ATP luminescence, 48-72 h; max response: active compounds read low. The essentials: as §1
Experiment [3] relates to NIH3T3. The description is as above. To be noted: Five cell lines viability, CellTiter-Glo ATP luminescence, 48-72 h; max response: active compounds read low. In a few lines: as §1
In experiment [4] the test system is MCC-13. The experiment in a line: qHTS assay to identify novel small-molecules to repurpose for Merkel cell carcinoma treatment (AID 1296009). Conditions: MCC and control cell lines, CellTiter-Glo viability, 72 h; series mostly up to 46 µM. The essentials:
(§2)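 qHTS format: cells treated with library compounds in DMSO across 8 (NPC) or 11 (MIPE) concentrations. Readout after 72 hr at 37 degree celsius was CellTiter-Glo luminescence.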

Experiment [5] has as its system MCC-26. The description is as above. To be noted: MCC and control cell lines, CellTiter-Glo viability, 72 h; series mostly up to 46 µM. In a few lines:
as §2

For experiment [6], the system named is HEK293. In words: Cytotoxic Profiling of Annotated Libraries Using Quantitative High-Throughput Screening (AID 1296008). To be noted: Five cell lines viability, CellTiter-Glo ATP luminescence, 48-72 h; max response: active compounds read low. The essentials:
as §1

The test system of experiment [7] is HACAT. In words: qHTS assay to identify novel small-molecules to repurpose for Merkel cell carcinoma treatment (AID 1296009). To be noted: MCC and control cell lines, CellTiter-Glo viability, 72 h; at 44.8 µM (top of the series) unless noted. The essentials: as §2
Further: nearly all actives have a fitted effect of over 60% in size.
On the % scale 0 is the no-effect control and ±100 the full control effect; potency means the concentration at half of the fitted maximal effect.

As to `COc1ccc2c(Oc3ccc(NC(=O)c4c(C)n(CC(C)(C)O)n(-c5ccccc5)c4=O)cc3F)ccnc2c1`, the max response in experiment [1] is 2.66% (inactive) and -22.8% (inactive); in experiment [2] it was -19.2% (inactive). For the same compound, the Potency in experiment [3] is 8.33 µM (active) and 10.3 µM (active). Moreover, the Potency entry in experiment [4] and in experiment [5] was “inactive” each time.
Consider `Cc1c(O)cccc1C(=O)N[C@@H](CSc1ccccc1)[C@H](O)CN1C[C@H]2CCCC[C@@H]2C[C@@H]1C(=O)NC(C)(C)C`, for which, in experiment [4], the Potency entry was “inactive”.
Regarding `Clc1cc(Cl)cc(CNc2ncncc2-c2ccc3c(c2)OCO3)c1`, the Potency in experiment [6] is 20.9 µM (active). In addition, the Potency result in experiment [4] and in experiment [5] was “inactive” in each case.
As for `O=C(N[C@@H](c1ccccc1)[C@@H]1CCCCN1)c1cccc(C(F)(F)F)c1Cl`, the max response is 4.43% (inactive) in experiment [1], -7.93% (inactive) in experiment [2] and -0.909% (inactive) in experiment [3]. Moreover, the Potency result in experiment [4] and in experiment [5] was “inactive” throughout.
For the compound `CN(C)Cc1ccc(-c2nc3cccc4c3n2CCNC4=O)cc1`, the max response in experiment [1] was -6.01% (inactive) and -9.35% (inactive); in experiment [3], -8.05% (inactive) and -9.14% (inactive). In addition, the Potency result in experiment [4] and in experiment [5] was “inactive” in each case.
In the case of `Cc1nnc(C(C)C)n1C1C[C@H]2CC[C@@H](C1)N2CC[C@H](NC(=O)C1CCC(F)(F)CC1)c1ccccc1` (stereo partly drawn), the max response in experiment [1] is 3.6% (inactive); in experiment [2], 3.29% (inactive). Further, the compound was classed as inactive in experiment [3]. For the same compound, the Potency result in experiment [4] and in experiment [5] was “inactive” in each case.
Turning to `C[N+](C)(C)CC(=O)O`, the Potency entry in experiment [4] and in experiment [5] was “inactive” in each case.
On to `CC=CCC(C)C(O)C1C(=O)NC(CC)C(=O)N(C)CC(=O)N(C)C(CC(C)C)C(=O)NC(C(C)C)C(=O)N(C)C(CC(C)C)C(=O)NC(C)C(=O)NC(C)C(=O)N(C)C(CC(C)C)C(=O)N(C)C(CC(C)C)C(=O)N(C)C(C(C)C)C(=O)N1C` (stereo not drawn), for which the compound was called inactive in experiment [7]. The Potency entry in experiment [4] was “inactive”.
Consider `Cc1ccc(C(=O)Nc2cccc(C(F)(F)F)c2)cc1Nc1nc(-c2cccnc2)nc2c1cnn2C`, for which the Potency in experiment [6] was 13.2 µM (active); in experiment [3], 9.35 µM (active). In experiment [2], the max response was -14.6% (inactive). Moreover, the Potency result in experiment [4] and in experiment [5] was “inactive” in each case.
With `Cc1ccc(F)c(NC(=O)Nc2ccc(-c3cccc4[nH]nc(N)c34)cc2)c1`, the max response was 2.26% (inactive) in experiment [1] and -7.65% (inactive) in experiment [3]. Besides, the Potency entry in experiment [4] was “inactive”.
Take `C[C@]12CC[C@@H]3c4ccc(O)cc4C[C@@H](CCCCCCCCCS(=O)CCCC(F)(F)C(F)(F)F)[C@H]3[C@H]1CC[C@H]2O` (stereo partly drawn): the max response was 0.837% (inactive) in experiment [1] and 4.81% (inactive) in experiment [2]. Moreover, the result in experiment [3] was inactive. Further, the Potency entry in experiment [4] and in experiment [5] was “inactive” in each case.
As to `O=C(NOCC(O)CO)c1cc(Br)c(F)c(F)c1Nc1ccc(I)cc1F` (stereo not drawn), the values for the max response in experiment [6] and in experiment [2] were 0.434% (inactive) and -16.7% (inactive), respectively. The Potency entry in experiment [5] is “inactive”.
With `Oc1ccc(C2=Cc3ccc(O)cc3OC2)cc1`, the Potency in experiment [6] is 9.35 µM (active); in experiment [2], 16.6 µM (active); in experiment [3], 7.43 µM (active); in experiment [4] it was 10.5 µM (active); in experiment [5], 20.9 µM (active).
For `c1ccc2c(Cc3c[nH]c4ccccc34)c[nH]c2c1`, the result in experiment [1] and in experiment [7] was inactive. In addition, in experiment [2], the max response was -13.3% (inactive). Also, the Potency result in experiment [4] and in experiment [5] was “inactive” throughout.
